{"source": "PubChem BioAssay AID624487", "about": "(NMMLSC, 2012)", "note": "Potency and affinity values are given separately. Calls of active or inactive are those of the source.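 Rule for the calls: active = fitted EC50, the dose giving half the maximal drop in porphyrin signal, under 100 µM; inactive = the rest.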"}
{"target": "ATP-binding cassette sub-family B member 6 (Homo sapiens) (UniProt Q9NP58)", "sequence (Q9NP58 whole entry, looked up)": "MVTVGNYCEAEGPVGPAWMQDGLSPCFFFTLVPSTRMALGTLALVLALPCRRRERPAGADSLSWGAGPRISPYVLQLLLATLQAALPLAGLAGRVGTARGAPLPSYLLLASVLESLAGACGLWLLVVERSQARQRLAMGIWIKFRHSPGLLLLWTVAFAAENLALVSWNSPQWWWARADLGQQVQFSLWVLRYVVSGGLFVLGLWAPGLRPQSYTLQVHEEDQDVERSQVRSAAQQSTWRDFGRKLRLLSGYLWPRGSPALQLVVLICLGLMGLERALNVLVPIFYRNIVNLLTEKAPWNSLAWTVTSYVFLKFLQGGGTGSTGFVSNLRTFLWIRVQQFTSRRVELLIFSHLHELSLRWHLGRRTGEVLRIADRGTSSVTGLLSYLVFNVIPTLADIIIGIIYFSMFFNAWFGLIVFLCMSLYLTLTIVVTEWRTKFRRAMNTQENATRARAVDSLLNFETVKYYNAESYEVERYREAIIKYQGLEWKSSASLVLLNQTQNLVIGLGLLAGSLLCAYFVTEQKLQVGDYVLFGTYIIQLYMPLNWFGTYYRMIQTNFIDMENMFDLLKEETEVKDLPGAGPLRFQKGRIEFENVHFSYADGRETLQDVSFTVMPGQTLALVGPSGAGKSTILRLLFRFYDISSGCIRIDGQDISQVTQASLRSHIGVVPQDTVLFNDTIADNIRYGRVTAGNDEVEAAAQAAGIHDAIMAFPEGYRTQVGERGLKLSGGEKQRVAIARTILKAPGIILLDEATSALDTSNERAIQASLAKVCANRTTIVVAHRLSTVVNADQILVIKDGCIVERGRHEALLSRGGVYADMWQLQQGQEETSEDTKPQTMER", "experiment": "ABCB6 transporter inhibitors, porphyrin accumulation, dose response, flow cytometry, K562-ABCB6 cells, cherry pick 02 (AID 624487)", "details": "1 h; series mostly up to 100 µM"}
{"smiles": "Cc1nnc(NC(=O)c2nc(S(=O)(=O)Cc3ccccc3)ncc2Cl)s1", "outcome": "inactive"}
{"smiles": "Cc1nnc(NC(=O)c2nc(S(=O)(=O)Cc3ccccc3C)ncc2Cl)s1", "outcome": "inactive"}
{"smiles": "CCOC(=O)c1ccc(NC(=O)c2nc(S(=O)(=O)Cc3ccccc3)ncc2Cl)cc1", "outcome": "inactive"}
{"smiles": "CCOc1ccccc1NC(=O)c1nc(S(=O)(=O)Cc2ccccc2)ncc1Cl", "outcome": "inactive"}
{"smiles": "COc1ccc(OC)c(NC(=O)c2nc(S(=O)(=O)Cc3ccccc3)ncc2Cl)c1", "outcome": "inactive"}
{"smiles": "CCc1nnc(NC(=O)c2nc(S(=O)(=O)Cc3ccccc3)ncc2Cl)s1", "outcome": "inactive"}
{"smiles": "COc1ccc(NC(=O)c2nc(S(=O)(=O)Cc3cccc(C)c3)ncc2Cl)c(OC)c1", "outcome": "inactive"}
{"smiles": "Cc1ccc(CS(=O)(=O)c2ncc(Cl)c(C(=O)Nc3ccc(OC(F)F)cc3)n2)cc1", "outcome": "inactive"}
{"smiles": "CCCc1nnc(NC(=O)c2nc(S(=O)(=O)Cc3ccc(C)cc3)ncc2Cl)s1", "outcome": "inactive"}
{"smiles": "Cc1ccc(CS(=O)(=O)c2ncc(Cl)c(C(=O)Nc3nnc(C)s3)n2)cc1", "outcome": "inactive"}
{"smiles": "Cc1cccc(CS(=O)(=O)c2ncc(Cl)c(C(=O)Nc3nnc(C(C)C)s3)n2)c1", "outcome": "inactive"}
{"smiles": "CC(C)c1nnc(NC(=O)c2nc(S(=O)(=O)Cc3ccc(F)cc3)ncc2Cl)s1", "outcome": "inactive"}
{"smiles": "CCc1nnc(NC(=O)c2nc(S(=O)(=O)Cc3cccc(C)c3)ncc2Cl)s1", "outcome": "inactive"}
